PubChem BioAssay (NCATS)
Results filed as inconclusive are left out. Activity calls are given as the source filed them. Calls follow the shape of the dose curve; as a rule, active = well fitted inhibition curve with a large enough effect; inconclusive = small, poorly fitted or top-dose-only effect; inactive = flat fitted curve, though single readings scatter.

What was measured:
Assay in all cases: qHTS profiling for inhibitors of Plasmodium falciparum proliferation (AID 504749); also: nearly all actives have a fitted effect of over 60% in size
Conditions in all cases: P. falciparum in erythrocytes, SYBR Green DNA, 72 h; series mostly up to 28.7 µM
CP262 = system: CP262
Procedure, shortened: (§1)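 Readout was DNA-dye fluorescence from lysed cultures, ex 485/em 535 nm. Parasitized red cells had grown 72 h with compound; data scaled between 0.29 uM artemisinin and DMSO wells and corrected using vehicle-only plates.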

CP265 = system: CP265
Procedure, shortened: as §1

CP266 = system: CP266
Procedure, shortened: as §1

CP268 = system: CP268
Procedure, shortened: as §1

CP269 = system: CP269
Procedure, shortened: as §1

CP286 = system: CP286
Procedure, shortened: as §1

CP291 = system: CP291
Procedure, shortened: as §1

CP297 = system: CP297
Procedure, shortened: as §1

CP305 = system: CP305
Procedure, shortened: as §1

CP315 = system: CP315
Procedure, shortened: as §1

CP325 = system: CP325
Procedure, shortened: as §1

CP329 = system: CP329
Procedure, shortened: as §1

CP335 = system: CP335
Procedure, shortened: as §1

DFO2036 = system: DFO2036
Procedure, shortened: as §1

DIV14 = system: DIV14
Procedure, shortened: as §1

DIV17 = system: DIV17
Procedure, shortened: as §1

DIV30 = system: DIV30
Procedure, shortened: as §1

Dd2 = system: Dd2
Procedure, shortened: as §1

ECU = system: ECU
Procedure, shortened: as §1

FAB9 = system: FAB9
Procedure, shortened: as §1

GB4 = system: GB4
Procedure, shortened: as §1

HB3 = system: HB3
Procedure, shortened: as §1

JCK = system: JCK
Procedure, shortened: as §1

N140 = system: N140
Procedure, shortened: as §1

P93_24 = system: P93_24
Procedure, shortened: as §1

P94_40 = system: P94_40
Procedure, shortened: as §1

PAD = system: PAD
Procedure, shortened: as §1

PC15 = system: PC15
Procedure, shortened: as §1

PC26 = system: PC26
Procedure, shortened: as §1

PC49 = system: PC49
Procedure, shortened: as §1

SC27B = system: SC27B
Procedure, shortened: as §1

TAB109 = system: TAB109
Procedure, shortened: as §1

TAB113 = system: TAB113
Procedure, shortened: as §1

TAB165 = system: TAB165
Procedure, shortened: as §1

W2 = system: W2
Procedure, shortened: as §1

Measured: Potency

CC1(C)[C@@H]2CC[C@]1(C)[C@@H](OC(=O)CSC#N)C2
inactive: CP262 | CP265 | CP266 | CP268 | CP269 | CP286 | CP291 | CP297 | CP305 | CP315 | CP325 | CP329 | CP335 | DFO2036 | DIV14 | DIV17 | DIV30 | Dd2 | ECU | FAB9 | GB4 | HB3 | JCK | N140 | P93_24 | P94_40 | PAD | PC15 | PC26 | PC49 | SC27B | TAB109 | TAB113 | TAB165 | W2
